Screening data: PubChem, National Center for Advancing Translational Sciences (NCATS)
Shown are actives, neighbours in structure and some others; about 8.1% of the full set was active somewhere.
KB-3-1 cytotox = kills parental KB-3-1 adenocarcinoma cells; KB-3-1 viability, CellTiter-Glo ATP luminescence, 72 h; 400,000 compounds, 1.4% hits; AID 1347075; Potency, µM (series often up to 46.1 µM), actives largely listed as cytotoxic; note: % is set by controls: 0 for no effect and ±100 for the full control effect; nearly all actives have a fitted effect of over 60% in size
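Parental KB-3-1 adenocarcinoma cells in phenol-red-free DMEM with 10% FBS were pin-treated with compounds at several concentrations, incubated 72 h at 37 °C, and viability read by CellTiter-Glo luminescence; concentration-effect curves were fitted after normalization.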
MCF10A rereplic = inducers of DNA re-replication in MCF 10A breast cells. MCF 10A DNA re-replication, Hoechst nuclear intensity, 48 h. Potency, µM (doses to about 46.1 µM), for the others: at the top dose activity, positive = re-replication, hits mostly activators. 350,000 compounds, 2.9% hits. AID 624296; note: % of control where 0% means no effect; nearly all actives have a fitted effect of over 50% in size
SW480 rerep = induces DNA re-replication in SW480 colon adenocarcinoma cells; SW480 DNA re-replication, Hoechst DNA content imaging, 48 h; Potency, µM (highest dose often 46.1 µM), for the others: at the top dose re-replication activation, most hits filed as activators; 340,000 compounds, 1.8% hits; AID 624297; note: % of control where 0% means no effect; nearly all actives have a fitted effect of over 55% in size
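Image-based read-out: total Hoechst fluorescence of nuclei (405 nm excitation, 500-530 nm emission), with hits raising the fraction of high-intensity nuclei. SW480 colon cells incubated 48 hr with compounds at 37 C.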
KB-V1 MDR tox = kills drug-selected multidrug resistant KB-V1 cells | Potency, µM (titrated, usually from 46.1 µM), hits mostly cytotoxic | KB-V1 MDR cells viability, CellTiter-Glo, 72 h | 400,000 compounds, 3.4% hits | AID 1347076; note: % is set by controls: 0 for no effect and ±100 for the full control effect; nearly all actives have a fitted effect of over 60% in size
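KB-V1 MDR subline cells in DMEM (phenol-red free, 10% FBS) exposed to compounds in qHTS concentration series for 72 h at 37 degrees C. Viability read by CellTiter-Glo luminescence; concentration-effect curves fitted after normalization and correction.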
ELG1 DNA repair = blocks ELG1-dependent DNA repair in HEK293T cells; 330,000 compounds, 2.3% hits; AID 504467; HEK293T ELG1-luciferase reporter, luminescence, 16 h; DNA damage induced by 5-fluorouridine; Potency, µM (series often up to 46.1 µM), for inactives: at the top dose activity change, negative = inhibition, most hits filed as inhibitors; note: % is set by controls: 0 for no effect and ±100 for the full control effect; nearly all actives have a fitted effect of over 55% in size
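DMSO vehicle served as the neutral condition. Each well held 2,000 cells given 5-fluorouridine plus compound; after 16 hr at 37 °C/5% CO2, ONE-Glo was added and luciferase measured 30 min later.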
* = called active by the depositor; i = inactive; ? = inconclusive; . = no result shown. Calls come from the whole dose curve; as a rule, active = well fitted curve in the direction sought with a large enough effect; inconclusive = small, poorly fitted or top-dose-only effect, or another doubt; inactive = no such curve, though single readings can be large; an effect the other way counts as inactive or inconclusive. Potency is the fitted concentration of half-maximal effect.

SMILES | KB-3-1 cytotox | MCF10A rereplic | SW480 rerep | KB-V1 MDR tox | ELG1 DNA repair
O=C(CNC(=O)c1ccc(S(=O)(=O)N2CCCC2)cc1)N/N=C/c1ccc(F)cc1 | i | 8% | -20% | i | 0%
CC(CNC(=O)c1cnn(-c2ccc(F)cc2)c1-n1cccc1)c1ccccc1 (stereo not drawn) | ? | . | . | 21µM* | .
O=C(Cc1cccs1)Nc1nnc(-c2ccccc2)s1 | i | 0.65µM* | -19% | i | ?
Cc1ccc(NC(=O)[C@@H](c2ccccc2)N2Cc3ccccc3C2=O)cc1F | i | . | . | i | .
CC(C)(CNC(=O)/C=C/c1ccc(F)cc1)CNC(=O)/C=C/c1ccc(F)cc1 | i | -4% | -2% | ? | 23µM*
Cc1ccc(C(c2nnnn2C2CCCCC2)N(C)C2CCCCC2)cc1 (stereo not drawn) | i | ? | 11% | i | -15%
CC1(C)CC(=O)C2=C(C1)NC(SCC(=O)Nc1ccccc1)=C(C#N)C21CCCCC1 | ? | 26% | 1% | 21µM* | ?
CCOc1ccc(CCNc2cc(C)nc3ncnn23)cc1OCC | i | 0% | -8% | i | 2%
O=[N+]([O-])c1cc(C(F)(F)F)ccc1Sc1nccn1Cc1ccccc1 | i | ? | 3% | i | -17%
Cc1c(O)ccc(C(=O)CN2CCN(Cc3ccc4c(c3)OCO4)CC2)c1O | i | 3% | -60% | 23µM* | ?
Cc1c(C(=O)Nc2ccc3nc(N4CCOCC4)sc3c2)oc2ccccc12 | ? | ? | ? | ? | 11µM*
CCOc1cc(-n2cnnn2)c(OCC)cc1NC(=O)c1cnccn1 | i | 5% | 1% | i | 6%
CCn1c(SCc2nc(CC(=O)Nc3ccccc3OC)no2)nnc1-c1cccs1 | i | 0% | -5% | 5.8µM* | 9%
Cc1ccc(-c2ccc(=O)n(CC(=O)Nc3ccc4c(c3)OCCO4)n2)cc1 | i | ? | -23% | i | -1%
Brc1ccc2oc3c(N4CCOCC4)ncnc3c2c1 | i | 12% | -4% | 16µM* | ?
Cc1ccccc1NC(=O)c1ccc(Nc2c([N+](=O)[O-])cc([N+](=O)[O-])c3ccccc23)cc1 | i | -3% | 6% | 16µM* | 18µM*
CN1CCN(c2ccc(S(=O)(=O)N3CCOCC3)cc2NC(=O)CSCc2ccccc2)CC1 | ? | 4% | -11% | i | -5%
CCOC(=O)c1c(C)[nH]c(C(=O)COC(=O)CSC)c1C | ? | 10% | 5% | ? | 17%
Cc1cc(Cl)ccc1NC(=O)/N=C1/NC(=O)CS1 | i | . | . | i | .
CC(C)(Oc1ccc(Cl)cc1)C(=O)NC1=NN(c2ccccc2)C(=O)C1 | ? | ? | 1% | ? | 5%
O=C(NCCO)/C(=C\c1ccco1)NC(=O)c1ccco1 | i | -11% | ? | i | -14%
NC(=O)c1ccc2c(=O)n3c(-c4cc(Cl)c(N)c(Cl)c4)csc3nc2c1 | 23µM* | ? | 30% | i | 10µM*
Cc1ncc([N+](=O)[O-])n1CCOC(=O)NC(NCc1ccccc1Cl)C(Cl)(Cl)Cl (stereo not drawn) | ? | 25% | ? | 7.3µM* | 0%
CC(=O)Nc1sc(/C(C#N)=C/c2ccc(Cl)c(Cl)c2)nc1-c1ccc(C)cc1 | i | 1.8µM* | ? | i | 3%
CCOc1cc(CN2CCN(c3cccc(C(F)(F)F)c3)CC2)ccc1O | i | 6% | 13% | 16µM* | ?
O=C1/C(=C/c2cccnc2)SC(=S)N1N1CCOCC1 | i | 1% | -3% | i | 0%
COc1ccc(OC(=O)N2CCOCC2)cc1 | i | 1% | -8% | i | ?
